Of roughly 7,900 targets only a part is listed; those with a hit were picked by preference. About 0.6% of all pairs of compound and target were hits. Values without a mark were called inactive.
What was measured:
Test in all cases: log2 fold change, soluble protein after heating vs DMSO (PISA); higher = thermal stabilisation; K562 cells, 10 uM, 30 min; active = over 0.2 and 3.5 SD of the protein, either way, in both replicates (recomputed)
saracatinib = compound: CN1CCN(CCOc2cc(OC3CCOCC3)c3c(Nc4c(Cl)ccc5c4OCO5)ncnc3c2)CC1 [saracatinib]
In short: (§1)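 Thermal stability values are relative to control samples and come from duplicates. They are expressed as log2 fold changes. For measurement, K562 cells (2×10^6 cells/mL) received 10 μM compound for 30 min, and aliquots were heated for 3 min over 48°C-58°C, pooled, and extracted at 4°C in PBS with 0.5% NP-40. Soluble protein, the supernatant after 21,000xg for 90 min, was quantified by TMTpro 16plex LC-MS/MS with equalised channel sums.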

sotrastaurin = compound: CN1CCN(c2nc(C3=C(c4c[nH]c5ccccc45)C(=O)NC3=O)c3ccccc3n2)CC1 [sotrastaurin]
In short: as §1

alvocidib = compound: CN1CC[C@H](c2c(O)cc(O)c3c(=O)cc(-c4ccccc4Cl)oc23)[C@H](O)C1 [alvocidib]
In short: as §1

Tubastatin A = compound: CN1CCc2c(c3ccccc3n2Cc2ccc(C(=O)NO)cc2)C1 [Tubastatin A]
In short: as §1

[1] = compound: CNC(=O)C1=CC=CC=C1NC2=NC(=NC=C2Cl)NC3=C(C=C(C=C3)N4CCOCC4)OC
In short: as §1

defactinib = compound: CNC(=O)c1ccc(Nc2ncc(C(F)(F)F)c(NCc3nccnc3N(C)S(C)(=O)=O)n2)cc1 [defactinib]
In short: as §1

rucaparib = compound: CNCc1ccc(-c2[nH]c3cc(F)cc4c3c2CCNC4=O)cc1 [rucaparib]
In short: as §1

[2] = compound: CNc1nc(-c2ccc3c(N)n[nH]c3c2)cc(N2C[C@@H](C(=O)NC3CCCCC3)CC[C@H]2C)n1
In short: as §1

encorafenib = compound: COC(=O)N[C@@H](C)CNc1nccc(-c2cn(C(C)C)nc2-c2cc(Cl)cc(NS(C)(=O)=O)c2F)n1 [encorafenib]
In short: as §1

[3] = compound: COC(=O)[C@H](CCSC)NC(=O)C1=C(C=C(C=C1)NC[C@H](CS)N)C2=CC=CC=C2
In short: as §1

[4] = compound: COC1=CC=C(C=C1)CN2C=CC3=C2C=C(C=C3)C(=O)NO
In short: as §1

filanesib = compound: CON(C)C(=O)N1N=C(c2cc(F)ccc2F)S[C@@]1(CCCN)c1ccccc1 [filanesib]
In short: as §1

zotarolimus = compound: CO[C@H]1C[C@@H]2CC[C@@H](C)[C@@](O)(O2)C(=O)C(=O)N2CCCC[C@H]2C(=O)O[C@H]([C@H](C)C[C@@H]2CC[C@H](n3cnnn3)[C@H](OC)C2)CC(=O)[C@H](C)/C=C(\C)[C@@H](O)[C@@H](OC)C(=O)[C@H](C)C[C@H](C)/C=C/C=C/C=C/1C [zotarolimus]
In short: as §1

idasanutlin = compound: COc1cc(C(=O)O)ccc1NC(=O)[C@@H]1N[C@@H](CC(C)(C)C)[C@](C#N)(c2ccc(Cl)cc2F)[C@H]1c1cccc(Cl)c1F [idasanutlin]
In short: as §1

alisertib = compound: COc1cc(Nc2ncc3c(n2)-c2ccc(Cl)cc2C(c2c(F)cccc2OC)=NC3)ccc1C(=O)O [alisertib]
In short: as §1

[5] = compound: COc1cc2nc(-c3cc(F)ccc3O)nc(N[C@@H]3CNC[C@H]3C(C)(C)O)c2cc1OC
In short: as §1

gefitinib = compound: COc1cc2ncnc(Nc3ccc(F)c(Cl)c3)c2cc1OCCCN1CCOCC1 [gefitinib]
In short: as §1

[6] = compound: COc1cccc2cc(-c3nc([C@H]4CC[C@H](C(=O)O)CC4)n4ncnc(N)c34)[nH]c12
In short: as §1

pictilisib = compound: CS(=O)(=O)N1CCN(Cc2cc3nc(-c4cccc5[nH]ncc45)nc(N4CCOCC4)c3s2)CC1 [pictilisib]
In short: as §1

lapatinib = compound: CS(=O)(=O)CCNCc1ccc(-c2ccc3ncnc(Nc4ccc(OCc5cccc(F)c5)c(Cl)c4)c3c2)o1 [lapatinib]
In short: as §1

Chain of UniProt P98171 (P98171 whole entry, looked up): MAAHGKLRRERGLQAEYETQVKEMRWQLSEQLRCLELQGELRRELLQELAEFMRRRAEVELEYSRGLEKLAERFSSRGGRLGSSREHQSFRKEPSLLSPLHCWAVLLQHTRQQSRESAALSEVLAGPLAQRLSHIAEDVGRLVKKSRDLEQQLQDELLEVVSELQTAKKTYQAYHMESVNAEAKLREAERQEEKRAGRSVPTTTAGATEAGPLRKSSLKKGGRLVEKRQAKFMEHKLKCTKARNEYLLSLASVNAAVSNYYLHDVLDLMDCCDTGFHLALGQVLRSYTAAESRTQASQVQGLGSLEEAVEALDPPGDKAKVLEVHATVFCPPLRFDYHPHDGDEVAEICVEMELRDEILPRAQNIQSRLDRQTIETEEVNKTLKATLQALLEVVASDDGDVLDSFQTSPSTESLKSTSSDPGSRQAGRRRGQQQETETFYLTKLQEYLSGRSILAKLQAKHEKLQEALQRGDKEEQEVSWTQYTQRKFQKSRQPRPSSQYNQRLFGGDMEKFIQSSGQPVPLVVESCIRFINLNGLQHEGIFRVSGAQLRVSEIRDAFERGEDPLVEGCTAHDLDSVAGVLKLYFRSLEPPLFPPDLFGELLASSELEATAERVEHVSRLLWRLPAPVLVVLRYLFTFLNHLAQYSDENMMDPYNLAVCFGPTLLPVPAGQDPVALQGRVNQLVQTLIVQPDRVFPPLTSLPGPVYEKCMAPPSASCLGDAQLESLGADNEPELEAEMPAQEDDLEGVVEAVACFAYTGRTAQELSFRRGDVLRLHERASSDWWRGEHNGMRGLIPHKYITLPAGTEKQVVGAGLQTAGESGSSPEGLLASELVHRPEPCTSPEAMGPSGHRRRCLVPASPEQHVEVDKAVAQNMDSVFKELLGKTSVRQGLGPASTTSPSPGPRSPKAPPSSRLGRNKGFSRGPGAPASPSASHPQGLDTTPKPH
Chain of UniProt O60566 (O60566 whole entry, looked up): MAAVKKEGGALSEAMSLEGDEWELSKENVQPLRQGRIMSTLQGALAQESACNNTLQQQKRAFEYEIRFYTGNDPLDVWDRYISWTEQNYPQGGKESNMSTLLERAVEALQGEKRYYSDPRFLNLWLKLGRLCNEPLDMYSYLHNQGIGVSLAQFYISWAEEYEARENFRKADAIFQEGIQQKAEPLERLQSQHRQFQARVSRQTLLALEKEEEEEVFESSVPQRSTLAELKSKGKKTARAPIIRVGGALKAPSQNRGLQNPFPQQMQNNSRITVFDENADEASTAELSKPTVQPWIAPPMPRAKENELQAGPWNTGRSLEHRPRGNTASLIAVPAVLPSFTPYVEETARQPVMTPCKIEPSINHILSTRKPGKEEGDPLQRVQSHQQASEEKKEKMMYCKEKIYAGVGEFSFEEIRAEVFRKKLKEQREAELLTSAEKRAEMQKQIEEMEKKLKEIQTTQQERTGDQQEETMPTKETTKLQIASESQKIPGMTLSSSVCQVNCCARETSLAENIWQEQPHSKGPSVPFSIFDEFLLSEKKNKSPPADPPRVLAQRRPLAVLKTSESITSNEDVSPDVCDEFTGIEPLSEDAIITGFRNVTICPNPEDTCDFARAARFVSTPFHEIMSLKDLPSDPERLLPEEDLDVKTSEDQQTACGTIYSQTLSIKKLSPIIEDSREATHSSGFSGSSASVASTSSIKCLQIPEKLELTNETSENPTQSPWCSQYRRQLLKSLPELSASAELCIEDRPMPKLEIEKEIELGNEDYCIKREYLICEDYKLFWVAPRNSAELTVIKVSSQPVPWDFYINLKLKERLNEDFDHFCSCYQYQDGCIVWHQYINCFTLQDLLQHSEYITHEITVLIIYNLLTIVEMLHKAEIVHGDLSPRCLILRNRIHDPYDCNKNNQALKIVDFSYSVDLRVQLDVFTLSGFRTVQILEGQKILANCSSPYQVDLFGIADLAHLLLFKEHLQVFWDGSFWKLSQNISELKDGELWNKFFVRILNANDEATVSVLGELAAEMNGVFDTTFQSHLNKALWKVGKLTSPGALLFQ
Chain of UniProt Q7Z3C6 (Q7Z3C6 whole entry, looked up): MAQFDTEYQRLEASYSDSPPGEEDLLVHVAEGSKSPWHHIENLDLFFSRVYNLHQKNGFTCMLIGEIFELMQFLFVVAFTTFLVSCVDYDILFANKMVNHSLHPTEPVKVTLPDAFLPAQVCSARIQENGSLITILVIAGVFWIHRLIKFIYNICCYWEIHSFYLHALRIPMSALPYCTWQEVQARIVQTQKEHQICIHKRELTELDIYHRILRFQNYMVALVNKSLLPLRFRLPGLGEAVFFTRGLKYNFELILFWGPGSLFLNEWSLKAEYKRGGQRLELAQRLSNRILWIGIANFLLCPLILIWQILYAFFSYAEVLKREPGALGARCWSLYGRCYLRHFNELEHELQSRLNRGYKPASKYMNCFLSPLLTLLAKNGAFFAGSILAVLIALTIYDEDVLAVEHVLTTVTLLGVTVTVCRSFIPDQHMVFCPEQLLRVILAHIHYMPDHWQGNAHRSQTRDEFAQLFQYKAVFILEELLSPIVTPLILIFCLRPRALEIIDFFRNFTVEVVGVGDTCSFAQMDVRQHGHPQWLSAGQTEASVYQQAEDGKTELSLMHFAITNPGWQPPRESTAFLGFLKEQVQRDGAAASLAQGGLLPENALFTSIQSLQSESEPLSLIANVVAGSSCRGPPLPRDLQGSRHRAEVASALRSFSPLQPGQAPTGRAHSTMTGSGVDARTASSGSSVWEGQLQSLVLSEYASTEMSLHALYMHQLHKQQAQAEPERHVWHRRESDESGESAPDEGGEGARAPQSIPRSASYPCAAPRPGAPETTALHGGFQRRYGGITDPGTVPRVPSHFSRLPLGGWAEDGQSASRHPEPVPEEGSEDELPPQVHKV
Chain of UniProt P24666 (P24666 whole entry, looked up): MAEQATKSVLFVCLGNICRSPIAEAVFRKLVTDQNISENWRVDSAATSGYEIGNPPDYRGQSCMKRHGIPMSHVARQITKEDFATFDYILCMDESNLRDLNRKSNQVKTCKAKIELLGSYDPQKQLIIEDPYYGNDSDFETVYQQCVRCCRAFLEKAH
Chain of UniProt P25440 (P25440 whole entry, looked up): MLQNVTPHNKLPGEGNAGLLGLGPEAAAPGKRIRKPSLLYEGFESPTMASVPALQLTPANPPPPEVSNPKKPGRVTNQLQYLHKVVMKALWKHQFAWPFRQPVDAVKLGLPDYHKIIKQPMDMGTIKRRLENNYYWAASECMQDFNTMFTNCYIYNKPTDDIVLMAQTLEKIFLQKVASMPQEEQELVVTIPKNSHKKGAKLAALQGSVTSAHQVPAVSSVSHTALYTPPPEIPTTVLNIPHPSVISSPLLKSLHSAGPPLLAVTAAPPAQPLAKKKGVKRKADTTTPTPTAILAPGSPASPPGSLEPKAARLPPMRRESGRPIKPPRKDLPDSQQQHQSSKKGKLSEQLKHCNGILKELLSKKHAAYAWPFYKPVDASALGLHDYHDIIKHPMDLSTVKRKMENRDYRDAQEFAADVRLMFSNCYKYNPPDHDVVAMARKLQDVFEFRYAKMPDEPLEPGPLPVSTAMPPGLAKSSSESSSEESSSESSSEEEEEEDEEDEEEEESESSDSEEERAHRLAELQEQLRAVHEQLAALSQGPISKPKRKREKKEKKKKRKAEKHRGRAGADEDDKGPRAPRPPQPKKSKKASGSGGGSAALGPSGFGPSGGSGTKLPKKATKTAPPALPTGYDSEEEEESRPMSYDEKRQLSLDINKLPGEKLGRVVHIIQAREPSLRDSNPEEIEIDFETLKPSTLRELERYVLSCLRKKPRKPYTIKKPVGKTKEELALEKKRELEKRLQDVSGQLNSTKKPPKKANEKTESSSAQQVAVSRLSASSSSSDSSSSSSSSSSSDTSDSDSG
Chain of UniProt O95870 (O95870 whole entry, looked up): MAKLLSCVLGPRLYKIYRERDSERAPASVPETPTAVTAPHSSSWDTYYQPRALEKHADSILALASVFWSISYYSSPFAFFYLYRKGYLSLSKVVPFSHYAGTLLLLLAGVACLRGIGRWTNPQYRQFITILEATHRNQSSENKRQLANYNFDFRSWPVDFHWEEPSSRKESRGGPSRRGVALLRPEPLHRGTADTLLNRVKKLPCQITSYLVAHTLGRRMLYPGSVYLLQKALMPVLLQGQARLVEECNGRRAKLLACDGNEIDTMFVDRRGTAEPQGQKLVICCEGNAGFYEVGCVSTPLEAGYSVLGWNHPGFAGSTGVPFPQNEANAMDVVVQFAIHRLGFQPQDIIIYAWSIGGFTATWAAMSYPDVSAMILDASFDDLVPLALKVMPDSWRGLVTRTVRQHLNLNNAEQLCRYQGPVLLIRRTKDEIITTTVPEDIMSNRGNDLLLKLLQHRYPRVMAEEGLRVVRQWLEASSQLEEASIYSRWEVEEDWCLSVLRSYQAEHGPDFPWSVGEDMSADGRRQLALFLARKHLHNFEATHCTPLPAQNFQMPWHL
Chain of UniProt Q9H7T9 (Q9H7T9 whole entry, looked up): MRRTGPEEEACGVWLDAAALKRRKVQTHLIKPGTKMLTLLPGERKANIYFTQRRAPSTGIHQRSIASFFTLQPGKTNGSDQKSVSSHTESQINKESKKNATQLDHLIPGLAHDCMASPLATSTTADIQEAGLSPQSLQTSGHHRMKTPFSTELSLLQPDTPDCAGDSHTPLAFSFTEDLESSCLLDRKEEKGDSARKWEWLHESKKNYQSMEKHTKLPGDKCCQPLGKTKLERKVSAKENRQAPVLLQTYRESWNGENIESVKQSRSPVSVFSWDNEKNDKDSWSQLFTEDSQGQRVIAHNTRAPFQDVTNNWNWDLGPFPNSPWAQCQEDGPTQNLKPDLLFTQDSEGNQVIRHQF
Chain of UniProt Q92934 (Q92934 whole entry, looked up): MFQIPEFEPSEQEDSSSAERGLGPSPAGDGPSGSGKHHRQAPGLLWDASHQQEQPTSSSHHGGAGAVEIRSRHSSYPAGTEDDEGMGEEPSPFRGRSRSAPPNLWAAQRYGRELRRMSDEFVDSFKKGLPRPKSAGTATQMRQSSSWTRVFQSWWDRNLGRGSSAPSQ

Row | Target | log2 fold change (saracatinib) | log2 fold change (sotrastaurin) | log2 fold change (alvocidib) | log2 fold change (Tubastatin A) | log2 fold change [1] | log2 fold change (defactinib) | log2 fold change (rucaparib) | log2 fold change [2] | log2 fold change (encorafenib) | log2 fold change [3] | log2 fold change [4] | log2 fold change (filanesib) | log2 fold change (zotarolimus) | log2 fold change (idasanutlin) | log2 fold change (alisertib) | log2 fold change [5] | log2 fold change (gefitinib) | log2 fold change [6] | log2 fold change (pictilisib) | log2 fold change (lapatinib)
1 | BRAF (UniProt P15056) | 0.029 | -0.069 | -0.059 | 0.007 | -0.02 | -0.058 | 0.013 | -0.059 | 0.014 | -0.037 | -0.031 | -0.05 | -0.004 | -0.047 | 0.007 | -0.076 | 0.012 | 0.015 | -0.061 | 
2 | ATG9A (UniProt Q7Z3C6) | 0.016 | -0.084 | -0.086 | 0.067 | -0.029 | -0.09 | -0.008 | -0.052 | 0.055 | -0.013 | 0.008 | -0.113 | -0.014 | -0.003 | 0.064 | -0.073 | 0.011 | -0.015 | 0.075 | -0.045
3 | BAD (UniProt Q92934) | 0.021 | 0.273 | 0.005 |  | -0.032 | 0.03 | 0.032 | -0.016 | -0.047 | -0.004 | -0.103 | 0.124 | -0.073 | -0.049 | 0.103 | -0.016 | 0.115 | 0.068 | 0.022 | -0.037
4 | APAF1 (UniProt O14727) | -0.088 | 0 | -0.026 |  | 0.109 | 0.082 | 0.103 | 0.032 | 0.158 | 0.05 | -0.023 | -0.066 | -0.03 | -0.068 | 0.08 | 0.279 | -0.163 | 0.09 | -0.04 | 0.369
5 | BUB1B isoform 3 (UniProt O60566) | -0.071 | -0.113 | -0.074 | 0.031 | 0.042 | -0.076 | 0.006 | -0.031 | 0.097 | -0.029 | 0.038 | 0.103 | 0.014 | -0.014 | 0.005 | 0.001 | 0.032 | -0.098 | 0.065 | 0.006
6 | ALDH9A1 (UniProt P49189) | 0.005 | 0.032 | -0.088 | -0.019 | 0.016 | -0.008 | -0.014 | -0.041 | 0.023 | -0.058 |  | -0.149 | -0.164 | -0.073 | -0.091 | 0.038 | 0.039 | 0.081 | -0.124 | -0.037
7 | ACP1 (UniProt P24666) | -0.031 | -0.054 | -0.111 | 0.141 | -0.1 | -0.044 | 0.12 | 0.123 | 0.035 | -0.111 | 0.008 | -0.047 | -0.039 | -0.078 | 0.029 | 0.056 | 0.003 | -0.086 | -0.062 | -0.073
8 | ADD3 isoform 2 (UniProt Q9UEY8) | -0.112 | 0.014 | -0.166 | 0.058 |  | -0.025 | -0.036 | -0.172 | -0.166 | -0.025 | -0.022 | -0.025 | 0.186 | -0.276 | -0.042 | 0.094 |  | -0.003 | 0.125 | -0.028
9 | ARRDC1 (UniProt Q8N5I2) | 0.17 | -0.026 | -0.275 | 0.004 | -0.06 | -0.046 | 0.075 | -0.02 | -0.01 | -0.006 |  | 0.013 | 0.182 |  | 0.152 | -0.098 | -0.009 | 0 | -0.092 | 0.01
10 | BTBD6 (UniProt Q96KE9) | -0.031 | 0.021 | -0.143 | 0.211 | -0.141 | -0.131 | 0.327 | 0.082 | -0.101 | -0.009 |  | -0.019 | 0.062 | 0.053 | -0.058 | 0.194 | 0.03 | -0.186 | 0.143 | -0.072
11 | ABITRAM (UniProt Q9NX38) | 0.035 | -0.188 | -0.107 | -0.007 |  | -0.164 | -0.041 | -0.243 | 0.025 | -0.049 | 0.06 | 0.036 | 0.041 | 0.022 | 0.101 | 0.006 | 0.111 | 0.139 | 0.053 | 0.021
12 | AUNIP isoform 2 (UniProt Q9H7T9) | -0.007 | -0.085 | 0.053 | 0.278 | 0.189 | 0.043 |  | -0.086 |  | 0.342 |  | 0.125 | -0.044 | 0.142 |  | -0.229 |  |  |  | 0.099
13 | ARHGAP4 isoform 2 (UniProt P98171) | -0.094 | 0.115 | 0.089 | -0.172 | -0.096 | 0.22 | -0.062 | -0.139 | 0.047 | 0.097 |  | 0.027 | -0.012 | 0.104 | 0.166 | 0.067 | -0.211 | 0.028 |  | 0.051
14 | ABHD17A isoform 2 (UniProt Q96GS6) | 0.002 | 0.01 | 0.04 | 0.065 | -0.595 (active) | -0.008 | 0.017 | -0.052 | 0.104 | 0.059 | -0.194 | 0.086 | 0.012 | 0.034 | 0.032 | 0.069 | 0.081 | 0.027 | 0.077 | -0.038
15 | ABHD16A (UniProt O95870) | 0.01 | 0.214 | -0.033 | 0.004 | 0.031 | -0.065 | -0.017 | 0.162 | -0.05 | 0.031 | 0.051 | 0.067 | 0.204 | -0.042 | -0.049 | 0.347 (active) | 0.158 | -0.039 | 0.018 | 0.235
16 | BRD2 isoform 2 (UniProt P25440) | 0 | -0.172 | -0.111 | -0.37 | 0.146 | -0.125 |  | 0.255 |  | -0.074 | -0.174 | -0.11 | -0.361 | 0.072 |  | 0.214 |  |  | 0.016 | 0.005
17 | ALG5 (UniProt Q9Y673) | -0.011 | -0.071 | -0.088 | 0.005 | 0.016 | -0.055 | -0.113 | 0.008 | -0.025 | -0.036 | 0 | -0.054 | 0.039 | -0.139 | 0.675 | 0.095 | 0.023 | 0.013 | 0.075 | 0.046

— the supplement of paper PMC10849652
